Measurements taken from PubChem BioAssay (NCI).
This is part of a sample that, as a whole, favours compounds with a hit. Of some 83,000 tested, about 20% had one in any assay.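 Cells were grown in 96-well plates and exposed to the test compound at a single concentration for 48 hours; results are reported as percent growth, with values below 10 considered active.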 Activity calls are given as the source filed them.

test system: NCI-H460 lung; experiment: NCI-60 one-dose screen, 48 h (100 = growth as untreated, 0 = no growth, -100 = all killed); settings: 10 µM unless noted

Structure (SMILES)	growth
C/C(CCC(=O)O)=N/Nc1ccc([N+](=O)[O-])cc1	38% (inactive)
Nc1nc2c(c3ncncc13)C(c1cccc(C(F)(F)F)c1)Cc1ncncc1-2 (stereo not given)	10% (inactive)
COc1ccc(-c2nc(SCC(C)C)nc(Nc3ccc([N+](=O)[O-])cc3)c2C#N)cc1	57% (inactive)
Cn1c2c(cc(S(=O)(=O)c3ccccc3)c1=O)CCc1c-2cnn1-c1ccc(Cl)cc1	20.3% (inactive)
Nc1nc2c(c3cnccc13)C(c1cccc(Cl)c1)Cc1cnccc1-2 (stereo not given)	2.15% (active)
CCCCCSc1ccc2nc(NC(=O)OCCC)sc2c1	13.9% (inactive)
CCCCCSc1ccc2nc(NC(=O)OCC)sc2c1	10.5% (inactive)
Cc1c(Cc2ccccc2)c(=O)oc2c(C)c(OCc3n[nH]c(=S)o3)ccc12	3.31% (active)
CCOC(=O)c1c(C)oc2ncnc(Nc3ccc(C(=O)NCCc4ccccc4)cc3)c12	83% (inactive)
COc1cc(/C=C/C(=O)c2ccc(F)cc2)ccc1OCCCCOc1cc2c(cc1OC)C(=O)N1CCCC1C=N2 (stereo not given)	-49.5% (active)
C=C(C)[C@@H]1CC[C@]2(COC(=O)c3ccccc3C(=O)O)CC[C@]3(C)[C@H](CC[C@@H]4[C@@]5(C)CCCNC(C)(C)[C@@H]5CC[C@]43C)[C@@H]12	55.9% (inactive)
O=C(CCCC(=O)Nc1ccc(Cn2nnc3cc(Cl)c(Cl)cc32)cc1)Nc1ccc(CN2N=NC3C=C(Cl)C(Cl)=CC32)cc1 (stereo not given)	84.1% (inactive)
CCS(=O)(=O)OCCO[C@H]1Cc2cc3ccc(=O)oc3cc2OC1(C)C	105% (inactive)
O=C1Nc2ccccc2/C1=C/c1cn(CC(O)Cn2cc(/C=C3\C(=O)Nc4ccccc43)c3ccccc32)c2ccccc12 (stereo not given)	-65.1% (active)
COC(=O)Nc1nc2ccc(C(=O)c3ccccc3N(C)C3COC3)cc2[nH]1	13.5% (inactive)
COC(=O)/C=C/c1cc(O)c2oc(-c3ccc(O)c(O)c3)c(C(=O)OC)c2c1	29.1% (inactive)
CC(C)OC(=O)[C@H](C)N[P@@](=O)(OC[C@@]1(C)O[C@@H](n2cc(F)c(N)nc2=O)C[C@@H]1O[P@](=O)(N[C@@H](C)C(=O)OC(C)C)Oc1ccccc1)Oc1ccccc1	28.7% (inactive)
COc1cc2ncnc(Nc3ccc4c(cnn4C(=O)Nc4ccccc4)c3)c2cc1OC	103% (inactive)

Structure (SMILES)	growth
Cc1nnc(/N=C2\NC(=O)/C(=C/C=C/c3ccccc3)S2)s1	24.5% (inactive)
COC(c1ccccc1)C(Br)C(=O)c1ccccc1 (stereo not given)	127% (inactive)
O=C1c2ccccc2CCc2ccccc21	108% (inactive)
COc1cc2ncnc(-n3ncc4cc(NC(=O)Nc5ccccc5)ccc43)c2cc1OC	26.8% (inactive)
COc1cc(-c2cc3cnccc3c3nc(N)c4ccncc4c23)cc(OC)c1OC	54.9% (inactive)
COc1cc(OC)c(NC(=O)n2ncc3cc(Nc4ncnc5ccccc45)ccc32)cc1Cl	108% (inactive)
COc1cc(OC)cc(-c2ccc(-c3ccc(C(=N)N)cc3)s2)c1	-88.5% (active)
CC1(C)NCCC[C@]2(C)[C@H]3CC=C4[C@@H]5C[C@](C)(COC(=O)c6ccccc6C(=O)O)CC[C@]5(C)CC[C@@]4(C)[C@]3(C)CC[C@@H]12	29.7% (inactive)
Nc1ncn([C@@H]2O[C@H](CO)[C@@H](O)C2(F)F)c(=O)n1	9.34% (active)
CCOC(=O)c1cc(C(=O)c2ccc(Br)cc2)n2cc(C)cc(C)c12	95.9% (inactive)
Nc1nc2c(c3cnccc13)C(c1cccc(Br)c1)Cc1cnccc1-2 (stereo not given)	4.41% (active)
O=C1/C(=C\c2cn(-c3nc(N4CCOCC4)nc(N4CCOCC4)n3)c3ccccc23)c2ccccc2N1c1c(Cl)cccc1Cl	40.8% (inactive)
COc1cc2ncnc(-n3ncc4cc(NC(=O)Nc5ccc(Cl)c(C)c5)ccc43)c2cc1OC	102% (inactive)
CC1=C[C@@H]2c3c(c(O)c(O)c4oc5cc(O)cc(O)c5c(=O)c34)[C@@H](c3cc(O)c(O)c4oc5cc(O)cc(O)c5c(=O)c34)[C@@H]2C(C)(C)C1	-28.3% (active)
N=C(N)c1ccc(-c2ccc(-c3cc(Cl)cc(Cl)c3)s2)cc1	-81.1% (active)
COc1cc2ncnc(-n3ncc4cc(NC(=O)Nc5ccc(Cl)c(Cl)c5)ccc43)c2cc1OC	-53.9% (active)
COC1=CC(c2ccc[nH]2)=N/C1=C\c1[nH]c(C)c(C(=O)CCCCC(=O)NC(C)(C)C)c1C	5.36% (active)
